{"source": "PubChem BioAssay (Tox21)", "note": "Values joined by “and” are separate entries in the source; they are usually repeats but may differ in a detail not shown here. Identical values can stand only once. Where a structure was tested more than once in an assay, its records may differ in their call. Active and inactive are the calls of the source. Entries that show only a call come without a potency. Calls follow the shape of the full dose curve. Potency is read from the fitted curve at half-maximal effect."}
{"biological_target": "Acetylcholinesterase (Homo sapiens) (UniProt P22303)", "sequence (P22303 whole entry, looked up)": "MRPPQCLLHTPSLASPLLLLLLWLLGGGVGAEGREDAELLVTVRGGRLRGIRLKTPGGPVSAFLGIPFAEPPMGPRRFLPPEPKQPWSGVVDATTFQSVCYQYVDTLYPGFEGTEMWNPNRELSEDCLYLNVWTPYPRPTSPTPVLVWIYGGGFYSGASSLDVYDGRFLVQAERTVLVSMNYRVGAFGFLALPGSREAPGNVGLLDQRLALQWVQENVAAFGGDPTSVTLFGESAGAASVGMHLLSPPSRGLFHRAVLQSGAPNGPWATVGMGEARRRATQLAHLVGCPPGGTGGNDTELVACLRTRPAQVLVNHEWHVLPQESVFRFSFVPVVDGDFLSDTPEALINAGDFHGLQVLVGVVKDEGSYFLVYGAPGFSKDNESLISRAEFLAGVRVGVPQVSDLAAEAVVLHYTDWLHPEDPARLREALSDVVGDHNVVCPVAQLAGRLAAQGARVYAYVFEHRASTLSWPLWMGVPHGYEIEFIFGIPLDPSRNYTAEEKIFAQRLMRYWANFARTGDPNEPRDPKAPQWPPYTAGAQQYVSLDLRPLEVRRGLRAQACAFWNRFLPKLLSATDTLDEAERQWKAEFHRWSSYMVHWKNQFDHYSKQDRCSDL", "experiment": "Acetylcholinesterase (AChE) small molecule antagonists: enzyme-based qHTS assay with human liver microsomes (AID 1347399); also: nearly all actives have a fitted effect of over 60% in size", "settings": "Potency: qHTS inhibition; series mostly up to 115 µM", "text": "National Center for Advancing Translational Sciences [NCATS]\nDivision of Preclinical Innovation [DPI]\nU.S. Environmental Protection Agency [EPA]\nNational Institutes of Environmental Health Sciences [NIEHS]\nNational Toxicology Program [NTP]\nU.S. Food and Drug Administration [FDA]\nAcetylcholinesterase (AChE) is the primary cholinesterase in the body that hydrolyzes a key neurotransmitter, acetylcholine. Inhibition of AChE activity can lead to neurotoxicity. The known inhibitors include organophosphorous pesticides (OP), chemical warfare agents, drugs, and various phytochemicals. Some compounds like OP compounds may need metabolic activation to be active AChE inhibitors. The cytochrome P450 (CYP) superfamily in the human microsomes is responsible for the metabolism of various endogenous and exogenous compounds.\nAn enzyme-based assay with the recombinant human AChE, human liver microsomes and Amplite Colormetric acetylcholinesterase assay kit (AAT Bioquest, Sunnyvale, CA) was used to evaluate compounds in the Tox21 10K library that need metabolic activation for AChE inhibition. The assay uses 5, 5-dithiobis-(2-nitrobenzoic acid) (DTNB) to quantify the thiocholine produced from the hydrolysis of acetylthiocholine by AChE.\nTox21 Assay Protocol Summary:\nFor the enzyme-based AChE assay with microsomes addition, a mixture of human AChE (50 mU/mL) and human liver microsomes (0.25 mg/mL, final concentration) in 3 uL/well was dispensed into black, clear-bottom 1536-well plates using a Multidrop Combi dispenser (Thermo Scientific, MA). Then, 23 nL of compound or DMSO (vehicle control) was transferred into the assay plates by a Pintool Station (Wako Automation, CA). Following compound addition, 1 uL of NADPH (0.25 mg/mL, final concentration) was transferred to the assay plate by a Flying Reagent Dispenser (Beckman Coulter, CA). The plates were incubated for 30 min at 37 C and 5% CO2, followed by the addition of 4 uL of colorimetric detection cocktail solution (DTNB, acetylthiocholine) into each well using a Flying Reagent Dispenser (Beckman Coulter, CA) and then 10 min incubation at room temperature."}
{"smiles": "CCC[N+]1(C)CCCCC1", "Potency": "inactive"}
{"smiles": "Nc1ccc(-c2ccc(N)cc2)cc1", "Potency": "inactive"}
{"smiles": "Cc1cc(Cl)ccc1OCC(=O)O", "Potency": "inactive"}
{"smiles": "CCCn1cc[n+](C)c1", "Potency": "inactive"}
{"smiles": "CC(=O)[O][Hg][c]1ccccc1", "Potency": "inactive"}
{"smiles": "CC[N+]1(C)CCCC1", "Potency": "inactive"}
{"smiles": "OCCOc1ccccc1", "Potency": "inactive"}
{"smiles": "COP(=O)(OC)OC=C(Cl)Cl", "Potency": "inactive"}
{"smiles": "CCCCCCCCCCn1cc[n+](C)c1", "Potency": "inactive"}
{"smiles": "C1CCC(NC2CCCCC2)CC1", "Potency": "inactive"}
{"smiles": "CCCCCCCCCCCCCCCCn1cc[n+](C)c1", "Potency": "inactive"}
{"smiles": "O=C(O)c1nc(Cl)ccc1Cl", "Potency": "inactive"}
{"smiles": "CCC(=O)C(CC(C)N(C)C)(c1ccccc1)c1ccccc1", "note": "(centres undefined)", "Potency": "inactive"}
{"smiles": "O=[N+]([O-])c1ccccc1O", "Potency": "inactive"}
{"smiles": "CCOP(=S)(OCC)Oc1ccc2c(C)c(Cl)c(=O)oc2c1", "Potency": "1.8 µM (active) and 633 nM (active) and inactive"}
{"smiles": "C=CCOC(Cn1ccnc1)c1ccc(Cl)cc1Cl", "note": "(centres undefined)", "Potency": "inactive"}
{"smiles": "CC[n+]1ccccc1", "Potency": "inactive"}
{"smiles": "CCCCCCCCCCCCOS(=O)(=O)O", "Potency": "inactive"}
{"smiles": "Cc1cc(-c2ccc(N)c(C)c2)ccc1N", "Potency": "inactive"}
{"smiles": "C[N+](C)(C)Cc1ccccc1", "Potency": "inactive"}
{"smiles": "Nc1ccc(-c2ccc(N)c(Cl)c2)cc1Cl", "Potency": "inactive"}
{"smiles": "CCCCCCCCCCCCCC[P+](CCCCCC)(CCCCCC)CCCCCC", "Potency": "inactive"}
{"smiles": "CC(Cl)(Cl)C(=O)O", "Potency": "inactive"}
{"smiles": "O=C(O)CCl", "Potency": "inactive"}
{"smiles": "C[C@]12CCC(=O)C=C1CC[C@@H]1[C@@H]2CC[C@]2(C)C(=O)CC[C@@H]12", "Potency": "inactive"}
{"smiles": "CCNc1nc(Cl)nc(NCC)n1", "Potency": "inactive"}
{"smiles": "O=P1(N(CCCl)CCCl)NCCCO1", "note": "(centres undefined)", "Potency": "inactive"}
{"smiles": "O=c1[nH]c(=O)n(Cl)c(=O)n1Cl", "Potency": "inactive"}
{"smiles": "CCCCCCCCCCCC(=O)O", "Potency": "inactive"}
{"smiles": "Oc1ccccc1-c1ccccc1", "Potency": "inactive"}
{"smiles": "CNC", "Potency": "inactive"}
{"smiles": "O=C(O)COc1ccc(Cl)cc1Cl", "Potency": "inactive"}
{"smiles": "CCCC[N+]1(C)CCCCC1", "Potency": "inactive"}
{"smiles": "O=c1nc(O)n(Cl)c(=O)n1Cl", "Potency": "inactive"}
{"smiles": "CCn1cc[n+](C)c1C", "Potency": "inactive"}
{"smiles": "O=C(O)C(Cl)Cl", "Potency": "inactive"}
{"smiles": "O=C(O)C(Cl)(Cl)Cl", "Potency": "inactive"}
{"smiles": "COCC(=O)N(c1c(C)cccc1C)C(C)C(=O)OC", "note": "(centres undefined)", "Potency": "inactive"}
{"smiles": "Nc1ccc(Cl)cc1", "Potency": "inactive"}
